# Results as given in the supplement of paper PMC4206461.
# Values without a mark were called inactive.
# Test system: Pseudomonas aeruginosa PA14 dppBCDF deletion mutant
# Assay: respiration area under curve with compound as sole nitrogen source, 24 h (OmniLog AUC (arbitrary units)); higher = more respiration / better utilisation as nitrogen source, active = 2000 or more; extreme values may be limits of the assay
# Experimental: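 Biolog Phenotype MicroArray plates PM6-PM8: each di/tripeptide is the sole nitrogen source. Tetrazolium reduction was read in the OmniLog every 15 min for 24 h at 37°C and summarised as area under the respiration curve (arbitrary units). Values below 2000 count as no respiration. Strain is the dipeptide ABC transporter deletion mutant.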
row,SMILES,respiration area under curve
1,O=C(O)[C@H](CO)NC(=O)[C@@H]1CCCN1 (plate: PM8),1290
2,N[C@@H](CO)C(=O)N1CCC[C@H]1C(=O)O (plate: PM7),0
3,CC(C)[C@H](N)C(=O)N[C@@H](Cc1ccc(O)cc1)C(=O)O (plate: PM7),3890 (active)
4,CC[C@H](C)[C@H](NC(=O)[C@@H]1CCCN1)C(=O)O (plate: PM8),1
5,N[C@@H](CO)C(=O)N[C@@H](Cc1ccccc1)C(=O)O (plate: PM7),968
6,CSCC[C@H](N)C(=O)NCC(=O)O (plate: PM7),33.2
7,NC(N)=NCCC[C@H](N)C(=O)N[C@@H](CC(=O)O)C(=O)O (plate: PM6),7880 (active)
8,N[C@@H](CCC(=O)O)C(=O)N[C@@H](CC(=O)O)C(=O)O (plate: PM6),0
9,CC(C)[C@H](N)C(=O)N1CCC[C@H]1C(=O)O (plate: PM8),0
10,C[C@@H](O)[C@H](N)C(=O)N[C@@H](CCC(=O)O)C(=O)O (plate: PM7),34.2
11,NCC(=O)N[C@H](CO)C(=O)O (plate: PM8),0
12,CC(C)C[C@H](N)C(=O)N[C@@H](Cc1ccccc1)C(=O)O (plate: PM6),3930 (active)
13,O=C(O)[C@H](Cc1ccccc1)NC(=O)[C@@H]1CCCN1 (plate: PM7),3470 (active)
14,CC(C)C(N)C(=O)NC(CO)C(=O)O (stereo not given) (plate: PM8),844
15,NC(CO)C(=O)NC(CCC(=O)O)C(=O)O (stereo not given) (plate: PM8),0
16,O=C(O)CC[C@H](NC(=O)[C@@H]1CCCN1)C(=O)O (plate: PM8),0
17,NC(=O)C[C@H](NC(=O)[C@@H](N)CO)C(=O)O (plate: PM8),10400 (active)
18,N[C@@H](Cc1ccccc1)C(=O)N[C@@H](Cc1ccccc1)C(=O)O (plate: PM7),2740 (active)
19,NCC(=O)NCC(=O)NCC(=O)O (plate: PM8),5.75
20,N[C@@H](Cc1ccccc1)C(=O)N[C@@H](Cc1ccc(O)cc1)C(=O)O (plate: PM8),881

row,SMILES,respiration area under curve
1,NC(=O)CC[C@H](N)C(=O)NCC(=O)O (plate: PM6),2500 (active)
2,N[C@@H](Cc1ccccc1)C(=O)NCC(=O)NCC(=O)O (plate: PM8),1300
3,N[C@@H](Cc1ccccc1)C(=O)N[C@@H](CCC(=O)O)C(=O)O (plate: PM8),0
4,C[C@@H](O)[C@H](N)C(=O)N[C@@H](CCC(N)=O)C(=O)O (plate: PM8),454
5,N[C@@H](CO)C(=O)N[C@@H](CC(=O)O)C(=O)O (plate: PM8),0
6,CC(C)C[C@H](NC(=O)[C@@H](N)[C@@H](C)O)C(=O)O (plate: PM7),1070
7,N[C@@H](Cc1ccc(O)cc1)C(=O)N[C@@H](Cc1c[nH]c2ccccc12)C(=O)O (plate: PM7),1770
8,C[C@H](N)C(=O)N[C@@H](C)C(=O)O (plate: PM6),6250 (active)
9,N[C@@H](CC(=O)O)C(=O)N[C@@H](CC(=O)O)C(=O)O (plate: PM6),12.5
10,C[C@H](NC(=O)[C@@H]1CCCN1)C(=O)O (plate: PM7),103
11,NCC(=O)N[C@@H](CC(=O)O)C(=O)O (plate: PM8),6.75
12,CC(C)[C@H](NC(=O)[C@@H](N)CO)C(=O)O (plate: PM7),3050 (active)
13,NC(=O)CC[C@H](NC(=O)[C@@H](N)CCC(N)=O)C(=O)O (plate: PM6),4130 (active)
14,CC(C)C[C@H](NC(=O)[C@@H](N)Cc1ccc(O)cc1)C(=O)O (plate: PM7),5310 (active)
15,CC(C)C[C@H](NC(=O)[C@@H]1CCCN1)C(=O)O (plate: PM7),626
16,NC(=O)C[C@H](NC(=O)[C@@H]1CCCN1)C(=O)O (plate: PM8),5910 (active)
17,NC(=O)CC[C@H](NC(=O)[C@@H](N)CO)C(=O)O (plate: PM8),558
18,CC[C@H](C)[C@H](NC(=O)CN)C(=O)O (plate: PM8),1250
19,NC(Cc1c[nH]c2ccccc12)C(=O)NC(Cc1ccccc1)C(=O)O (stereo not given) (plate: PM7),14.8
20,CC(C)C[C@H](N)C(=O)N1CCC[C@H]1C(=O)O (plate: PM8),0
